# According to PubChem BioAssay AID504332 (National Center for Advancing Translational Sciences (NCATS), 2011):
# Among all 350,000 compounds or so, about 31,000 (8.9%) were called active. Not shown: some 15% with an inconclusive outcome. Shown is part of a subset that was picked to be rich in actives. Unmarked numbers belong to inactive results. The call rests on the fitted dose curve; in most records, active means well fitted inhibition curve with a large enough effect; inconclusive means small, poorly fitted or top-dose-only effect; inactive means no such curve, though single readings can be large or run the other way.
# Molecular target: Histone-lysine N-methyltransferase EHMT2 (Homo sapiens) (UniProt Q96KQ7)
# Sequence (Q96KQ7 913-1193 limits assumed): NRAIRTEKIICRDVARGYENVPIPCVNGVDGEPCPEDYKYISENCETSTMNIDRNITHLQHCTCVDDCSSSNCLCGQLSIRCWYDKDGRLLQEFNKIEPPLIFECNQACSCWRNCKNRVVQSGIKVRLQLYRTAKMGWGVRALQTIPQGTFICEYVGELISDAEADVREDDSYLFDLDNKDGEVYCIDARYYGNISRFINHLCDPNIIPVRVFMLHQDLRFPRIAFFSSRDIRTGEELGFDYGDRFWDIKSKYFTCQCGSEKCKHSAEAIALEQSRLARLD
# Experiment: qHTS Assay for Inhibitors of Histone Lysine Methyltransferase G9a; further: nearly all actives have a fitted effect of over 75% in size
# Conditions: G9a H3K9 monomethylation, AlphaScreen, 2 h; series mostly up to 59 µM; activity, negative = inhibition: at the top concentration
# Outline: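 Step 1: enzyme (final 20 nM) with compound, 15 min RT. Step 2: substrate peptide 500 nM and SAM 20 uM, 2 h RT. Step 3: anti-H3K9me1 antibody and AlphaScreen beads, 10 min, then plate read.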
# On the % scale 0 is the no-effect control and ±100 the full control effect; potency means the concentration at half of the fitted maximal effect.
Structure (SMILES),"activity, negative = inhibition",Potency
CCCCN(C)c1ccc([N+](=O)[O-])cc1,9.6%,–
CCCn1nc(C(=O)NNC(=O)CCOc2ccccc2OCC)c2ccccc2c1=O,-3.32% [at 102 µM],–
Cc1ccc(C(=O)N/C(=C\c2cn(C)c3ccccc23)C(=O)N2CCN(C)CC2)cc1,–,79.4 µM (active)
O=C(NCCCN1CCOCC1)c1ccc([N+](=O)[O-])cc1[N+](=O)[O-],-1.45%,–
COC(=O)CN1C(=O)[C@H]2[C@@H](C3CC3)N3C(=O)CN(Cc4ccc(-c5ccccc5)cc4)C(=O)[C@@]3(Cc3ccccc3)[C@H]2C1=O,-1.89% [at 102 µM],–
CCOc1ccccc1-c1nc(CN2CCC(C(=O)N3CCOCC3)CC2)c(C)o1,–,89.1 µM (active)
Cc1nc2sc3c(c2c(=O)n1NC(=O)CCl)CCCC3,-21.8% [at 102 µM],–
CCCCCn1c(=O)[nH]c2cc(C(=O)Nc3ccc(F)cc3)ccc2c1=O,2.02%,–
CCOc1ccc(NC(=O)CSc2nc3c(c(=O)n2-c2ccccc2OC)SCC3)cc1,–,31.6 µM (active)
Clc1ccc(C(Cn2ccnc2)OCc2ccsc2Cl)c(Cl)c1 (stereo unspecified),-28.9% [at 12.7 µM],–
CCOc1ccc(-n2nc3ccc(NC(=O)c4ccc(OC)c(Cl)c4)cc3n2)cc1,-2.24%,–
CCCn1nc(NC(=O)C(C)C)c2cc3cc(OC)ccc3nc21,7.96% [at 102 µM],–
CCn1c(NC(=O)c2ccccc2)c(-c2cccs2)c(=O)c2ccccc21,-9.9% [at 102 µM],–
CCN1CCN(CCCNC(=O)c2ccc3c(c2)sc2nc(-c4ccc(OC)cc4)cn23)CC1,-7.7%,–
CCc1ccc(-c2nn(-c3ccccc3C)cc2C(=O)N2CCN(C3CCS(=O)(=O)C3)CC2)cc1 (stereo unspecified),5.96% [at 12.7 µM],–
Cc1nnc(SCC(=O)Nn2cnnc2)s1,2.7% [at 102 µM],–
COc1cc2c(cc1/C=C1/NC(=O)N(c3ccccc3)C1=O)OCO2,14.8%,–
CCOCC(=O)Nc1ncc(S(=O)(=O)c2ccc([N+](=O)[O-])cc2)s1,–,35.5 µM (active)
O=C(CCc1nc2sc3c(c2c(=O)[nH]1)CCCC3)NCC(=O)Nc1ccccc1Br,-4.82% [at 12.7 µM],–
COc1ccc(Cl)cc1NC(=O)CSc1nc(-c2cccs2)cc(C(F)(F)F)n1,-2.43%,–
O=C(CSc1nncs1)NC1CCCc2ccccc21 (stereo unspecified),3.13% [at 102 µM],–
O=S(=O)(c1ccc(C2CCCCC2)cc1)N1CCN(c2ccc(Cl)c(Cl)c2)CC1,7.66%,–
CC(=O)c1ccc(OCCN2CCOCC2)cc1,–,25.1 µM (active)
Cc1ccc(Cl)cc1NC(=O)NC1COc2ccccc2C1 (stereo unspecified),0.91%,–

Structure (SMILES),"activity, negative = inhibition",Potency
Cc1cc(C)cc(NC(=O)CSc2nc(=O)n(CCN3CCOCC3)c3c2CCC3)c1,-2.62%,–
COc1ccccc1-c1oc2ccccc2c1C#CCCCCO,7.94% [at 0.501 µM],–
O=C(COC(=O)c1ccc(Oc2ccccc2)cc1)Nc1nnc(-c2ccccc2)o1,17.6% [at 12.7 µM],–
CCCCN(CC)CCCNC(=O)c1nn(C)c2c1CS(=O)(=O)c1ccccc1-2,-9.82%,–
COc1ccccc1CNC(=O)CCn1c(=O)c2ccccc2n(CC(=O)Nc2ccc(Br)cc2F)c1=O,-30.5%,–
COc1cc(C(=O)NCC(c2ccco2)N2CCCC2)ccc1OCc1ccccc1 (stereo unspecified),2.91%,–
O=C(NC1CC(=O)N(c2ccc(F)cc2)C1)c1cccs1 (stereo unspecified),1.13%,–
CN(c1ccccc1)S(=O)(=O)c1ccc(C(=O)NCCc2ccccc2)cc1,-6.87%,–
O=C(Nc1nnc(S(=O)(=O)N2CCCc3ccccc32)s1)c1cccc(F)c1,-6.49%,–
CN(C)c1nc(=Nc2cccc(Cl)c2)ss1,–,6.31 µM (active)
Cc1ccc(CC2C(=O)N(c3ccc(F)cc3)C(=O)C2C)cc1 (stereo unspecified),2.4% [at 0.501 µM],–
CC(Nc1nc(C(F)(F)F)nc2ccccc12)c1cccs1 (stereo unspecified),94.6% [at 102 µM],–
CCOC(=O)c1c(S(=O)(=O)NCC(=O)Nc2ccc(Cl)c(C(F)(F)F)c2)c(C)n(C)c1C,-3.36%,–
Cc1cccc(C(=O)Nc2ccc(S(=O)(=O)N3CCCCC3c3cccnc3)cc2)c1 (stereo unspecified),2.32%,–
COc1cccc(NC(=O)c2ccccc2N(Cc2ccccc2)S(C)(=O)=O)c1,19.2% [at 0.501 µM],–
CC(=O)c1ccc(Cc2ncc(C(F)(F)F)cc2Cl)s1,-41.4%,–
Cc1noc(/C=C/N(C)C)c1S(=O)(=O)N1CCCC(C(=O)Nc2cccc(F)c2)C1 (stereo unspecified),2.19%,–
CN(C(=O)CN1C(=O)NC(C)(CCc2ccccc2)C1=O)c1ccccc1 (stereo unspecified),-6.99% [at 102 µM],–
Cn1c(=O)c(C(=O)O)nn(-c2ccccc2)c1=O,-33.3%,–
Cc1cccc(C)c1Nc1c(-c2ccccc2O)nc2ncccn12,-7.84% [at 12.7 µM],–
CCC(CC)c1nnc(NS(=O)(=O)Cc2ccccc2)s1,–,5.01 µM (active)
Fc1ccc(COc2cccc(-c3n[nH]c(=S)o3)c2)cc1,–,5.01 µM (active)
COc1cc(CNC(=O)c2cc3n(n2)CCCN(Cc2cccc(F)c2)C3=O)cc(OC)c1OC,15.2%,–
CCOc1ccccc1C(=O)Nc1ccc(S(=O)(=O)N2CCCCC2c2cccnc2)cc1 (stereo unspecified),5.63%,–

Structure (SMILES),"activity, negative = inhibition",Potency
Brc1cccc(-c2nnn3c2nc(NC2CCCCC2)c2ccccc23)c1,14.7%,–
CC(=O)N1CCc2cc(S(=O)(=O)NC3CCCCC3)ccc21,-3.98% [at 102 µM],–
Cc1ccc([N+](=O)[O-])cc1S(=O)(=O)N1CCCN(C)CC1,–,56.2 µM (active)
O=C(Nc1ccccc1F)c1ccc2c(c1)OCO2,-7.42% [at 0.501 µM],–
Cc1ccccc1-n1nc(C)c2cc(C(=O)NC3CC3)sc21,–,79.4 µM (active)
FC(F)Oc1ccc(NC(=S)NCc2ccco2)cc1Cl,–,50.1 µM (active)
COc1ccc(-c2nc(Cn3c(=O)cc(C)c4c(C)nn(-c5ccccc5)c43)c(C)o2)cc1OC,6.04%,–
Cc1ccc(N2CC(c3nnc(Cc4ccccc4Cl)o3)CC2=O)cc1 (stereo unspecified),-22.7%,–
Cc1cc(C)cc(NC(=S)NCCc2c[nH]c3ccccc23)c1,–,39.8 µM (active)
Cc1nc(N)sc1N=Nc1c(C)n(C)n(-c2ccccc2)c1=O,-3.39% [at 12.7 µM],–
COc1ccc(OCCCCN2CCC(C)CC2)cc1,5.74% [at 102 µM],–
CCc1ccc(NC(=O)N2CCN(C(=O)c3nsc4ccccc34)CC2)cc1,8.41%,–
O=C(CN1CCN(c2ccccc2)CC1)Nc1ccc(F)cc1,15.6% [at 102 µM],–
COc1cccc(N2CC(NC(=O)c3ccc4ccccc4c3)CC2=O)c1 (stereo unspecified),2.32% [at 102 µM],–
CC(=O)N1CCSc2ccc(S(=O)(=O)N3CCC(C)CC3)cc21,9.52% [at 102 µM],–
O=C(Nc1nnc(-c2ccccc2F)s1)c1ccccc1F,-8.05% [at 102 µM],–
CCc1noc(C)c1C(=O)NNC(=O)c1ccc(F)cc1,4.99% [at 102 µM],–
O=C(c1cn(-c2ccccc2)nc1-c1cccnc1)N1CCN(S(=O)(=O)c2ccccc2F)CC1,-2.44% [at 12.7 µM],–
O=C(Nc1ccc(F)cc1F)c1ccc2c(=O)n3c(nc2c1)CCCCC3,-21.5%,–
OCCN1CCN(C(=S)c2ccc(-c3ccccc3)cc2)CC1,–,22.4 µM (active)
CC(OC(=O)c1cc2ccccc2o1)C(=O)Nc1ccc(N2CCOCC2)cc1 (stereo unspecified),-43.1% [at 12.7 µM],–
CCc1nc(C)cn1S(=O)(=O)c1cc([N+](=O)[O-])ccc1Cl,-42.6% [at 102 µM],–
Cn1c(=O)[nH]c(=O)c2c1nc(Br)n2CCCCSc1nc2ccccc2o1,-18.1%,–
CC(=O)c1c(C)[nH]c(C(=O)COC(=O)CCOc2ccc(C)cc2)c1C,-29.8% [at 102 µM],–

Structure (SMILES),"activity, negative = inhibition",Potency
CCOc1ccc(-n2c(SCC(=O)Nc3ccc(OC)cc3)nc3sc4c(c3c2=O)CCN(C)C4)cc1,–,39.8 µM (active)
CCn1cc(C(=O)OCC(=O)Nc2cccc(C)c2)c(=O)c2ccc(C)nc21,-4.25% [at 102 µM],–
O=C(O)c1ccc(N/N=C/c2ccc3ncccc3c2)cc1,–,10 µM (active)
O=S(=O)(NCCc1ccc(Cl)cc1)c1cccs1,41% [at 102 µM],–
Cc1sc(C2C(C#N)=C(N)N(c3cccc(Cl)c3)C3=C2C(=O)CCC3)cc1CN1CCOCC1 (stereo unspecified),–,15.8 µM (active)
COc1ccc(NC(=O)C(c2ccccc2)N2Cc3ccccc3C2=O)cc1 (stereo unspecified),-5.93%,–
Cc1ccc(C)c(N2C(=O)N(Cc3c(F)cccc3Cl)c3ccccc3S2(=O)=O)c1,0.542%,–
O=C(Nc1n[nH]c(C(F)(F)F)n1)c1cccs1,0.152% [at 102 µM],–
O=C(CC(c1cccs1)N1Cc2ccccc2C1=O)Nc1ccc(F)cc1F (stereo unspecified),–,inactive
CCOc1ccc(CNC(=O)C2CCN(c3nnc(-n4cccc4CNc4ccc(C)cc4)s3)CC2)cc1OC,-7.99%,–
COc1ccccc1CCNC(=O)CN1C(=O)NC2(CCCC2)C1=O,8.45% [at 0.501 µM],–
CCc1ccc2oc(-c3ccc(NC(=O)c4cc5ccccc5o4)cc3)nc2c1,6.7%,–
CC(Oc1cccc(Cl)c1)C(=O)Nc1ccc(S(=O)(=O)Nc2ncccn2)cc1 (stereo unspecified),–,35.5 µM (active)
CNS(=O)(=O)c1cccc(C(=O)OCCCC(=O)c2ccccc2)c1,-6.99% [at 12.7 µM],–
O=C(CN1CCCCCC1)Nc1ccc(Br)cc1[N+](=O)[O-],–,35.5 µM (active)
CCCS(=O)(=O)Nc1c(C(=O)O)[nH]c2ccccc12,–,39.8 µM (active)
CCC(C)Nc1oc(-c2ccc(COc3ccc(Cl)cc3)o2)nc1C#N (stereo unspecified),–,inactive
O=C(CNC(=O)c1cccs1)N/N=C/c1cccc(Br)c1,18.8% [at 102 µM],–
CCOc1cc(/C=N/O)ccc1OCc1ccccc1F,–,inactive
CCCn1c(SCC(N)=O)nnc1C(C)C,13.7% [at 102 µM],–
Cc1ccc(OCC(=O)Nc2ccccc2C(=O)NC2CC2)cc1,16.8% [at 12.7 µM],–
O=C(CSCc1ccccc1)Nc1ccccc1,2.25% [at 2.33 µM],–
CC(C)c1ccc(C(=O)NCCCc2ccccc2)cc1,68.5%,–
COc1ccc(CCNC(=O)CCc2ccccc2O)cc1OC,7.03% [at 0.501 µM],–
